Legend:
Experiment in all cases: log2 ratio of Biotin-Ahx-Ub-VS probe labelling (fragment/DMSO); higher = less target engagement (more negative = stronger competition), active = hit call of the paper (q ≤ 0.05, log2 ratio ≤ -1)
Conditions in all cases: compound concentration: 200 uM; treatment time: 3 h
OTUD6B = target: T1, OTUD6B (UniProt Q8N6M0)
T1 sequence (whole entry): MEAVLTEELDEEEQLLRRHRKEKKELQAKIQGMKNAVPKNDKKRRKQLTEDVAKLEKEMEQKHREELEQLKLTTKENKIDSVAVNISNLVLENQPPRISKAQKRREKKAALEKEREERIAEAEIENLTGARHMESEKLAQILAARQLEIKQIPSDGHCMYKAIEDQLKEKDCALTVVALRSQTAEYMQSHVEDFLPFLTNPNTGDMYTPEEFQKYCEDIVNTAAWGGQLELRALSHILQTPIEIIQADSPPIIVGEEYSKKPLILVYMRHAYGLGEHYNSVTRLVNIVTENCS
How it was run: (§1)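 Each value is an average log2 ratio of fragment to vehicle, tested by unpaired t-test. The underlying Spectronaut label-free quantities were global-median-normalised, and only proteins with ≥2 unique peptides were included. Triplicate HEK293T lysate samples (495 µg) were exposed to fragment at 200 µM or vehicle for 3 h, then to Biotin-Ahx-Ub-VS at 0.5 µM final for 1 h, before NeutrAvidin enrichment of labelled DUBs, LysC and trypsin digestion, and diaPASEF LC-MS/MS.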

OTUD7B = target: T2, OTUD7B (UniProt Q6GQQ9)
T2 sequence (whole entry): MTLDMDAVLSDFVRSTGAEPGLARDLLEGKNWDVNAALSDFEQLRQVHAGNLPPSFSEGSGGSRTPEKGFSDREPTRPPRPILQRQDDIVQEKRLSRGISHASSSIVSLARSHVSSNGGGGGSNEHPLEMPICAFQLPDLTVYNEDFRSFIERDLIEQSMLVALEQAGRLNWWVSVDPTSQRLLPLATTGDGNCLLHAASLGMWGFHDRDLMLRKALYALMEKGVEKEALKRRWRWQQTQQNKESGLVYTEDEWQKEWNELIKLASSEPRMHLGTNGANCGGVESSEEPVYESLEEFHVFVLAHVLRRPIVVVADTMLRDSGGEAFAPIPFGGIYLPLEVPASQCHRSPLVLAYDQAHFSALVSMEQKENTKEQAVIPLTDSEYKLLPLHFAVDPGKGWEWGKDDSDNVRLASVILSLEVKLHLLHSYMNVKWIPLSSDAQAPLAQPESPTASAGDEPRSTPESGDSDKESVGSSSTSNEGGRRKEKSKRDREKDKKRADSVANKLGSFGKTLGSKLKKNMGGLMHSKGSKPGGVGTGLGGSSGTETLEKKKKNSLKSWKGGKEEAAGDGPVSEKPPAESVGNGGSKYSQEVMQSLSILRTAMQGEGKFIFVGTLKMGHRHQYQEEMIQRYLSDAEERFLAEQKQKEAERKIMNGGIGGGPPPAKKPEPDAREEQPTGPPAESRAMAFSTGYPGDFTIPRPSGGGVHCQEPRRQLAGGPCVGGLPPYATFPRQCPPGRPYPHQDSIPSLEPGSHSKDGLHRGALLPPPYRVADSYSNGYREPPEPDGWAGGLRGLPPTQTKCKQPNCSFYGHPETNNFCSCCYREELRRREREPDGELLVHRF
How it was run: as §1

PRPF8 = PRPF8 (UniProt Q6P2Q9)
How it was run: as §1

PSMD7 = target: T3, PSMD7 (UniProt P51665)
T3 sequence (whole entry): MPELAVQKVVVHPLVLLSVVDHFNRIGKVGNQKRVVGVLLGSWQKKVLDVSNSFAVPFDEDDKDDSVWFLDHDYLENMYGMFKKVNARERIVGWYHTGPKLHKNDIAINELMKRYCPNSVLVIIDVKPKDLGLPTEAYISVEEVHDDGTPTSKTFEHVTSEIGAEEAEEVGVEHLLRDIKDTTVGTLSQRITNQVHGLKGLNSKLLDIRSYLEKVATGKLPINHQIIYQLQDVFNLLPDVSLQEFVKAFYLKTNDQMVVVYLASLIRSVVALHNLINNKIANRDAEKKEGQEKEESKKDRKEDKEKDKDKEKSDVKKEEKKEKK
How it was run: as §1

UCHL1 = UCHL1 (UniProt P09936)
UCHL1, sequence (P09936 whole entry, looked up): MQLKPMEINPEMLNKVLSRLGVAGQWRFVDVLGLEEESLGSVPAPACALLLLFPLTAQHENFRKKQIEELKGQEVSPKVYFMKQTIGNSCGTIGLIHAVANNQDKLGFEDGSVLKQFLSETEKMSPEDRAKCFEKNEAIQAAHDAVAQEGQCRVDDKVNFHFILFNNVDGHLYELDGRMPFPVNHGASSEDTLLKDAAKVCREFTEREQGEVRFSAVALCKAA
How it was run: as §1

UCHL3 = target: T4, UCHL3 (UniProt P15374)
T4 sequence (whole entry): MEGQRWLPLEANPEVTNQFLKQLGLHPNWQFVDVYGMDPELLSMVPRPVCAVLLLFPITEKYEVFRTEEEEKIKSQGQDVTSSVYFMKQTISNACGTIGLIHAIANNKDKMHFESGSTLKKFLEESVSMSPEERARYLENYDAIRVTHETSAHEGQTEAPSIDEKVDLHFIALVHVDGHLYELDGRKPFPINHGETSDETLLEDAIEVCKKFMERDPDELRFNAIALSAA
How it was run: as §1

UCHL5 = target: T5, UCHL5 (UniProt Q9Y5K5)
T5 sequence (whole entry): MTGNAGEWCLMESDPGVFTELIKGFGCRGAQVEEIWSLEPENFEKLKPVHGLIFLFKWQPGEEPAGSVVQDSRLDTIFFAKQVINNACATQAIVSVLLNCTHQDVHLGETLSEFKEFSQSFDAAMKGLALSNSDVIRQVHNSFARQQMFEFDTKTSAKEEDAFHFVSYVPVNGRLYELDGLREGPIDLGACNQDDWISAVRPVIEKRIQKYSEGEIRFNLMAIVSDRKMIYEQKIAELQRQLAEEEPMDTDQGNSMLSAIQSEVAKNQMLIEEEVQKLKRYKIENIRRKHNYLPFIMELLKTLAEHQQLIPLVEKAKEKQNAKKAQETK
How it was run: as §1

USP10 = USP10 (UniProt Q14694)
USP10, sequence (Q14694 whole entry): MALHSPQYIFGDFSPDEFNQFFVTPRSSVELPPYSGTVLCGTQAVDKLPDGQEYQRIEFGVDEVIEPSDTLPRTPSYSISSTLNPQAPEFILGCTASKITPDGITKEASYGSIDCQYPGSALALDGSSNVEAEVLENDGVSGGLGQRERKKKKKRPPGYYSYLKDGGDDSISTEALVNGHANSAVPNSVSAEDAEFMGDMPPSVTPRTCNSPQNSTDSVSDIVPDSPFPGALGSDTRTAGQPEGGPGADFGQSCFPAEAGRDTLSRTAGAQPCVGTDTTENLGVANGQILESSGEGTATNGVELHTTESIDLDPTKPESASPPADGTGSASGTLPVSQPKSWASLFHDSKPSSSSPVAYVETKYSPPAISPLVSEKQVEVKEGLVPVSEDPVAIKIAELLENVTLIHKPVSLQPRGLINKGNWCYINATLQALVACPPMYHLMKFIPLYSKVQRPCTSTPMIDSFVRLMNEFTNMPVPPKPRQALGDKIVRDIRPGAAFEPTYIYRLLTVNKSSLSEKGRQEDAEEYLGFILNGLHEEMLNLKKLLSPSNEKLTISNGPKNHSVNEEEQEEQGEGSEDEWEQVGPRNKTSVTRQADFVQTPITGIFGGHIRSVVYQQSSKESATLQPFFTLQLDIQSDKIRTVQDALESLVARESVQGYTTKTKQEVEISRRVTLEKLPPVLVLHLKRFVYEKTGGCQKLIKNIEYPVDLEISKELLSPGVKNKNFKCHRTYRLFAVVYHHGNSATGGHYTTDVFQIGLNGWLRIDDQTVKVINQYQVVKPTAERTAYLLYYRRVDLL
How it was run: as §1

USP15 = target: T6, USP15 (UniProt Q9Y4E8)
T6 sequence (whole entry): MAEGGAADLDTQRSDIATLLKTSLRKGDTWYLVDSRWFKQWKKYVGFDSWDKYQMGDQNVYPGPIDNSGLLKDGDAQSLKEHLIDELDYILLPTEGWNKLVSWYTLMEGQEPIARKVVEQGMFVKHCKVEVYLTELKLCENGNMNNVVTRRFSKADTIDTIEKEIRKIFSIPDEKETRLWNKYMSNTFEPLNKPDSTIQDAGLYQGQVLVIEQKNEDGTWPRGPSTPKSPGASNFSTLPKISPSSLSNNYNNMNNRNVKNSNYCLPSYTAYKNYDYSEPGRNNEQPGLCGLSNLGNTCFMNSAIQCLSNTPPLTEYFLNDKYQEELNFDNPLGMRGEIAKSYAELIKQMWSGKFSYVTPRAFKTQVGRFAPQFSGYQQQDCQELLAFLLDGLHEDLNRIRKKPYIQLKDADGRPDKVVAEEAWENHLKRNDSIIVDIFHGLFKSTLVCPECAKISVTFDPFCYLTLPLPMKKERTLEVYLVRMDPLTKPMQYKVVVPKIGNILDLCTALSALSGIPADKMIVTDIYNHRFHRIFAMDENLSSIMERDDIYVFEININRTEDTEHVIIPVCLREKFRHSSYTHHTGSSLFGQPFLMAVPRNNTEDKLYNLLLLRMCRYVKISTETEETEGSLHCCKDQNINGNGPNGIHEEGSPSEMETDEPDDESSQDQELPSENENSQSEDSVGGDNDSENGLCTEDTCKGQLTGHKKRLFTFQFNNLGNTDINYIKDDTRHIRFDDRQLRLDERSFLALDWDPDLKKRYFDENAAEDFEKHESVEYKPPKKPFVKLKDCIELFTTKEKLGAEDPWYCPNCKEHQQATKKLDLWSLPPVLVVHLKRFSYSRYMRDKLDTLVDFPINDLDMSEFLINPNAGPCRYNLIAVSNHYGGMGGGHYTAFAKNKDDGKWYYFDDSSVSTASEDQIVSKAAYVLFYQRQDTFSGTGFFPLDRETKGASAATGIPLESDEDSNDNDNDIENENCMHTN
How it was run: as §1

USP16 = USP16 (UniProt Q9Y5T5)
USP16, sequence (Q9Y5T5 whole entry, looked up): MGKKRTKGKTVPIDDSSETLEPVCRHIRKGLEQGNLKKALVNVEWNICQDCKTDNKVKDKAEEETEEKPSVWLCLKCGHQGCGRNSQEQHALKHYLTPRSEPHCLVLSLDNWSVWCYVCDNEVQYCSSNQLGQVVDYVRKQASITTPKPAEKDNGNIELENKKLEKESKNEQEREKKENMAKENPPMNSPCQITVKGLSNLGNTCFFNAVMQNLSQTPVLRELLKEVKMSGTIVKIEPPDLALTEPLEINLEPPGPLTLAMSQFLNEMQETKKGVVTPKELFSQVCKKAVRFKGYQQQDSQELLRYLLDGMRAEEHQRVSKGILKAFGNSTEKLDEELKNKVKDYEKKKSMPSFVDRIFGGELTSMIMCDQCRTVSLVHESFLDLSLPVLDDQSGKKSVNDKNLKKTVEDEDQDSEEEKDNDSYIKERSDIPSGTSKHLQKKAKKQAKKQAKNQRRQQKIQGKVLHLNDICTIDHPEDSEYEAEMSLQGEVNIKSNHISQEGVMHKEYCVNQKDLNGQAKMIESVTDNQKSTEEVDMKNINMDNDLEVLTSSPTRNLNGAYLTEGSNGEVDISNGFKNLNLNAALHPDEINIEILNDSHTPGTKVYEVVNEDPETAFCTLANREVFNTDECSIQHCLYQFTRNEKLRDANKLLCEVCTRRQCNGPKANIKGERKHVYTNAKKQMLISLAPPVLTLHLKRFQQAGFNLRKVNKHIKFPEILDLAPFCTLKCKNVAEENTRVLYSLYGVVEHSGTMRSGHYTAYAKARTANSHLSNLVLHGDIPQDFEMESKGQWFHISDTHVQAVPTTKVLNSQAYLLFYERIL
How it was run: as §1

Measured: log2 ratio of Biotin-Ahx-Ub-VS probe labelling

O=C(CCl)NC1CCN(C(=O)C2CCCCC2)CC1
inactive: OTUD6B 0.191 | OTUD7B -0.643 | PRPF8 0.0534 | PSMD7 -0.106 | UCHL1 -0.513 | UCHL3 0.338 | UCHL5 0.125 | USP10 -0.0591 | USP15 -0.0587 | USP16 -0.0778

Source: the supplement of paper PMC11732987, “Enantioselective OTUD7B fragment discovery through chemoproteomics screening and high-throughput optimisation” (Communications Chemistry, 2025)
